Consider 14 compounds from publication PMC5540273 (PLoS ONE, 2017).

Among the test systems are S6K1; SBK1; SGK2; SGK3; SGK; SIK2; SIK; SLK; SNRK; SRC; SRMS; SRPK1; SRPK2; SRPK3; STK16; STK33; STK35.
What all share (details): concentration: 1 μM,replicates: in singlicate; n = 1
The subject of test [1] is T1, RSK4(Kin.Dom.1-N-terminal).
T1 construct: gene RPS6KA6

Test [2] has as its system T2, RSK4(Kin.Dom.2-C-terminal).
T2 construct: gene RPS6KA6

For a further test, the system named is T3, SNARK.
T3 construct: gene NUAK2
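Note: KINOMEscan kinase panel screen.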

As to `O=C(Nc1ccccc1)c1cccc(Oc2ccc3nccn3n2)c1`, the “%Inh” value in test [1] came to 5%; in test [2], 0%; with S6K1, 0%; with SBK1, 5%; in the test on SGK2, 18%; with SGK3, 17%. Besides, the “%Inh” value in the test with SGK stood at 0%; in the test on SIK2 it was 0%; in the test on SIK, 0%; in the test with SLK, 9%; in the test with SNARK, 0%; in the test on SNRK, 0%. Moreover, the “%Inh” value with SRC worked out at 0%; in the test on SRMS it was 0%; with SRPK1, 2%; with SRPK2, 0%; with SRPK3, 0%; in the test on STK16, 0%. The “%Inh” value in the test on STK33 was found to be 12%; with STK35, 0%.

For the compound `Cn1ccc2ncnc(Oc3ccc(NC(=O)Nc4cccc(C(F)(F)F)c4)c(F)c3)c21`, the “%Inh” value in [1] worked out at 0%; in test [2], 2%; in the test with S6K1, 22%; in the test on SBK1, 0%; in the test on SGK2, 0%; in the test with SGK3, 2%. For the same compound, the “%Inh” value in the test on SGK is 0%; in the test with SIK2, 3%; with SIK it was 28%; with SLK it was 54%; in the test on SNARK, 0%; in the test with SNRK it was 0%. Also, the “%Inh” value turned out to be 2% in the test on SRC; 0% in the test on SRMS; 23% with SRPK1; 49% with SRPK2; 23% in the test with SRPK3; 0% in the test with STK16. Moreover, the “%Inh” value with STK33 is given as 64%; with STK35 it was 4%.

As for `CC(=O)Nc1nc2cnc(Nc3cc(NC(=O)c4cccc(CC(C)(C)C#N)c4)ccc3C)nc2s1`, the “%Inh” value in test [1] was determined as 25%; in test [2] it was 0%; with S6K1, 0%; in the test with SBK1 it was 52%; in the test with SGK2, 0%; in the test on SGK3, 0%. The “%Inh” value in the test with SGK was found to be 4%; with SIK2 it was 0%; in the test with SIK it was 24%; in the test on SLK it was 1%; in the test with SNARK, 0%; in the test with SNRK it was 17%. The “%Inh” value turned out to be 56% in the test with SRC; 0% with SRMS; 46% in the test on SRPK1; 0% with SRPK2; 9% in the test with SRPK3; 25% with STK16. Further, the “%Inh” value with STK33 and in the test on STK35 was 0% throughout.

Regarding `O=C1NCCc2[nH]c(-c3ccncc3)cc21`, the “%Inh” value is 22% in [1]; 25% in test [2]; 11% in the test with S6K1; 44% in the test with SBK1; 27% with SGK2; 36% in the test with SGK3. In addition, the “%Inh” value amounted to 44% in the test on SGK; 34% in the test on SIK2; 13% in the test on SIK; 22% in the test with SLK; 87% in the test with SNARK; 12% in the test on SNRK. Moreover, the “%Inh” value in the test on SRC is 6%; in the test on SRMS, 0%; in the test on SRPK1, 0%; in the test on SRPK2, 0%; with SRPK3, 4%; in the test with STK16, 33%. Also, the “%Inh” value with STK35 turned out to be 68%.

Turning to `Cc1ccc(CC(=O)N2CCc3cc(-c4cn(C)c5ncnc(N)c45)ccc32)cc1` [GSK2634758], the “%Inh” value in test [1] worked out at 0%; in test [2], 15%; with S6K1, 5%; in the test with SBK1 it was 7%; with SGK2 it was 0%; with SGK3, 4%. Besides, the “%Inh” value turned out to be 0% in the test on SGK; 0% with SIK2; 32% in the test with SIK; 59% with SLK; 37% with SNARK; 8% in the test on SNRK. The “%Inh” value is given as 0% in the test on SRC; 6% in the test with SRMS; 13% with SRPK1; 31% in the test on SRPK2; 10% with SRPK3; 100% with STK16. In addition, the “%Inh” value in the test with STK33 came to 0%; in the test with STK35, 5%.

Regarding `CC(=O)Nc1ccc(-c2cc3ncnc(SCC(=O)O)c3s2)cc1`, the “%Inh” value came out at 13% in test [1]; 18% in [2]; 0% in the test with S6K1; 22% in the test on SBK1; 0% with SGK2; 39% in the test with SGK3. Besides, the “%Inh” value turned out to be 0% with SGK; 24% in the test with SIK2; 6% in the test on SIK; 18% in the test with SLK; 15% with SNARK; 0% in the test on SNRK. In addition, the “%Inh” value was 11% with SRC; 13% in the test on SRMS; 0% in the test on SRPK1; 0% with SRPK2; 13% in the test with SRPK3; 32% in the test with STK16. Further, the “%Inh” value in the test with STK33 is 0%; in the test on STK35, 20%.

For `Cn1ccc2ncnc(Oc3ccc(NC(=O)Nc4cccc(C(F)(F)F)c4)c(Cl)c3)c21`, the “%Inh” value in [1] was found to be 0%; in test [2], 41%; with S6K1, 2%; with SBK1, 0%; with SGK2 it was 0%; in the test with SGK3 it was 0%. For the same compound, the “%Inh” value with SGK is listed as 0%; with SIK2 it was 9%; in the test on SIK, 10%; with SLK, 63%; in the test on SNARK, 0%; in the test on SNRK, 0%. The “%Inh” value in the test with SRC was determined as 7%; in the test on SRMS, 0%; in the test on SRPK1, 45%; in the test on SRPK2 it was 0%; in the test with SRPK3 it was 0%; in the test with STK16 it was 4%. Also, the “%Inh” value in the test with STK33 is given as 60%; with STK35, 0%.

For `Cl.Nc1n[nH]c2cc(-c3ccccn3)ccc12` [GSK2189892], the “%Inh” value was 3% in [1]; 0% in test [2]; 0% with S6K1; 28% in the test with SBK1; 0% in the test on SGK2; 0% with SGK3. Besides, the “%Inh” value in the test on SGK was determined as 0%; in the test with SIK2, 0%; in the test on SIK, 0%; in the test on SLK, 14%; in the test with SNARK, 18%; in the test on SNRK it was 0%. For the same compound, the “%Inh” value is listed as 0% in the test with SRC; 0% with SRMS; 0% in the test on SRPK1; 0% with SRPK2; 0% in the test with SRPK3; 22% in the test with STK16. Besides, the “%Inh” value with STK33 and in the test on STK35 was 0% in each case.

`CCNCC(Cc1ccccc1)NC(=O)c1cc(Br)c(-c2ccnc3[nH]ccc23)s1.Cl.Cl` (stereo not drawn) [GSK1383280]: the “%Inh” value is recorded as 33% in test [1]; 18% in test [2]; 67% with S6K1; 70% with SBK1; 9% in the test with SGK2; 82% in the test on SGK3. The “%Inh” value with SGK worked out at 65%; in the test on SIK2, 0%; in the test with SIK, 0%; with SLK, 0%; in the test with SNARK it was 93.1%; in the test with SNRK it was 0%. Further, the “%Inh” value stood at 14% in the test on SRC; 0% in the test on SRMS; 56% in the test on SRPK1; 0% with SRPK2; 0% in the test with SRPK3; 51% in the test on STK16. Further, the “%Inh” value with STK33 is on record as 95.9%; in the test with STK35, 0%.

For `O=C(Nc1ccc(Oc2ccc3nc(NC(=O)C4CC4)cn3n2)c(F)c1)c1cccn(-c2ccccc2)c1=O`, the “%Inh” value (in test [1]; in test [2]; with S6K1; with SBK1; in the test on SGK2; in the test on SGK3) was 0% throughout. The “%Inh” value in the test on SGK came to 0%; in the test on SIK2, 8%; with SIK, 59%; with SLK, 0%; in the test with SNARK, 0%; in the test on SNRK, 3%. The “%Inh” value in the test with SRC is 10%; with SRMS, 0%; in the test on SRPK1 it was 14%; in the test with SRPK2, 16%; in the test on SRPK3, 24%; in the test on STK16, 0%. Moreover, the entries for the “%Inh” value with STK33 and in the test with STK35 were 23% and 0%, respectively.

Regarding `Cn1ccc2ncnc(Oc3ccc(NC(=O)Nc4cncc(C(F)(F)F)c4)c(Cl)c3)c21`, the “%Inh” value in test [1] came out at 0%; in [2] it was 12%; in the test on S6K1 it was 0%; with SBK1, 0%; in the test with SGK2, 0%; with SGK3, 0%. Besides, the “%Inh” value amounted to 0% with SGK; 0% in the test with SIK2; 0% in the test on SIK; 20% in the test with SLK; 0% in the test with SNARK; 0% in the test on SNRK. Further, the “%Inh” value with SRC came out at 5%; in the test with SRMS, 0%; in the test on SRPK1, 73%; in the test with SRPK2, 0%; in the test with SRPK3 it was 0%; with STK16, 4%. In addition, the “%Inh” value with STK33 turned out to be 8%; with STK35, 0%.

`CN(c1ccc2c(c1)nc(NCc1ccc(F)cc1)n2C)c1ccnc(Nc2ccc(CS(C)(=O)=O)cc2)n1.Cl` [GW813244]: the “%Inh” value in [1] is 16%; in test [2], 0%; with S6K1 it was 11%; in the test with SBK1, 10%; in the test on SGK2, 18%; in the test with SGK3, 0%. The “%Inh” value was determined as 17% with SGK; 39% in the test with SIK2; 0% in the test on SIK; 61% in the test on SLK; 0% in the test with SNARK; 0% in the test with SNRK. The “%Inh” value was 64% in the test on SRC; 56% in the test on SRMS; 41% in the test with SRPK1; 0% with SRPK2; 67% in the test with SRPK3; 46% in the test with STK16. Besides, the “%Inh” value is 0% in the test with STK33 and 15% with STK35.

In the case of `C[C@@H](Oc1cc(-n2cnc3cc(-c4ccncc4)ccc32)sc1C(N)=O)c1ccccc1Cl` [GSK479719], the “%Inh” value in test [1] stood at 25%; in test [2], 21%; in the test with S6K1, 11%; with SBK1, 19%; with SGK2 it was 5%; with SGK3 it was 0%. The “%Inh” value in the test with SGK was 0%; in the test on SIK2, 43%; with SIK, 11%; in the test on SLK, 99.4%; in the test on SNARK it was 95.4%; in the test with SNRK, 3%. Also, the “%Inh” value amounted to 26% in the test on SRC; 0% with SRMS; 89% with SRPK1; 0% in the test on SRPK2; 64% in the test with SRPK3; 46% in the test on STK16. In addition, the “%Inh” value in the test with STK33 was 1%; in the test on STK35, 0%.

As to `COc1ccc(Nc2nccc(N3CCC(NC(=O)c4cccc(C#N)c4)C3)n2)cc1` (stereo not drawn) [GSK1379730], the “%Inh” value is 0% in test [1]; 0% in test [2]; 0% with S6K1; 6% in the test with SBK1; 0% in the test on SGK2; 0% in the test on SGK3. Further, the “%Inh” value was 0% in the test on SGK; 0% in the test on SIK2; 18% in the test on SIK; 30% with SLK; 0% in the test with SNARK; 0% with SNRK. Also, the “%Inh” value in the test on SRC came out at 19%; with SRMS, 0%; in the test on SRPK1, 36%; in the test with SRPK2, 0%; with SRPK3, 0%; in the test on STK16, 2%. For the same compound, the “%Inh” value is reported as 10% in the test with STK33 and 0% in the test on STK35.
